Experimental data as given in the supplement of paper PMC3334620.
Over roughly 33,000 sequences, “E-score (-0.5 to 0.5)” has its median near -8e-05; the highest 2% begin near 0.23. Only a selection was taken, and the highest values are over-represented in it overall.

target: T1, Nrg2 (UniProt P38082); test: PBM E-score (8-mer binding enrichment) (E-score (-0.5 to 0.5)); higher = stronger / more preferred TF binding; settings: protein concentration: 100 nM; construct: GST-full length
T1 sequence: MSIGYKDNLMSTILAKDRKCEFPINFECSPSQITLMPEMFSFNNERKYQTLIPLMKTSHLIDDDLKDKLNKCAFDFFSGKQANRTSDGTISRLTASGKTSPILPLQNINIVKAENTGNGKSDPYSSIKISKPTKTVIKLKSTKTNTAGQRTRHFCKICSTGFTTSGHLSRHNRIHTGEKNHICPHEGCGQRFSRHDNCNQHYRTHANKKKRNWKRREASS
Procedure: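 Universal 'all 10-mer' protein binding microarrays (Agilent AMADID 015681) probed with GST-tagged S. cerevisiae TFs (full-length or DBD) made by in vitro transcription/translation (PURExpress), about 100-200 nM. Bound TF was detected with fluorescent anti-GST. Each ungapped 8-mer (which stands for itself and its reverse complement) is scored by the PBM enrichment score (E-score), a modified Wilcoxon-Mann-Whitney statistic from -0.5 to +0.5, computed with the Universal PBM Analysis Suite. Scale: above 0.35 generally sequence-specific binding.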

Sequence	PBM E-score
GCAACGAA	0.187
AAATGCGG	0.0989
CGGGCTAC	-0.0936
AGCTATAC	-0.101
GGGACCTA	0.245
ACGCAGCT	0.0108
CAGCAATC	0.0368
CGAGCTCG	0.241
CAGAGACC	-0.212
CTCTCAAC	-0.121
ATTTATCG	0.0781
ATGATCTC	0.087
GCATGATA	0.0399
ATCCGAAT	0.251
CCCTGGAA	0.0405
ATCTTTGC	0.133
GCAACAGA	0.0125
GTCCGCGA	-0.0693
AGCTATGG	-0.0356
ATATCTCC	0.251
ACGGACCT	0.17
CATTGAGC	-0.0461
TGCAGAAA	0.104
AACATAAA	-0.0006
CATGAACC	0.233

Sequence	PBM E-score
CAAAAAAC	0.079
AACATCGG	-0.137
GCGGGTCC	-0.0518
CTCTCTCA	-0.0307
GAGACGAA	-0.0342
ACATAATC	0.193
AAAAGTCG	0.0204
GAACAAAA	0.195
GACTTCGA	-0.106
CAGGTGGG	-0.0155
CTGGTTCC	0.158
GAATTCCA	0.188
ACTACAGG	0.237
AGGGGTAC	0.142
CAAGCGCA	0.363
AAAATCTT	-0.0461
AAACCGAT	-0.137
CAAATGAC	0.0271
AATTGAGG	0.0708
CATGGCCG	0.258
TGACATCA	0.232
ACTCGCGC	0.0455
GGCGACCA	-0.146
CAAACAAC	0.14
CAGGGTTA	0.0393

Sequence	PBM E-score
CGGGGGAC	-0.242
CGCACAAG	0.0299
CCTTCACC	-0.0756
AGTTTGCA	-0.0668
ATCAATTG	0.15
CGTTTTTC	-0.117
TACAAATA	0.0774
ATTCCACG	0.0249
AAGGGTGT	0.0853
AAGGGGTC	0.239
CACGGGCA	-0.102
AGGGACCA	0.35
ACATTAAA	0.143
GATTAATA	0.29
TGCGACAA	0.0655
AAAGAGGC	-0.228
GTGATGAA	0.0611
AATGAGGG	-0.00097
GTCCCGTA	-0.111
CTCAGGGC	0.157
GCTGAAGA	-0.0685
CGCTTTTA	-0.0218
AATGCAAC	0.127
AGACGTCA	-0.0442
CATGGGCA	0.0918

Sequence	PBM E-score
CGCTGGCA	0.0236
AGTGCAAT	0.0654
CTTCGTTC	-0.00176
CTAGTCAC	-0.122
AAATTGGC	-0.012
CACCGGGG	-0.413
TAAGAGGA	-0.0476
ACTGTTTA	-0.0842
AAGACGGT	-0.161
CACAGACA	0.118
CTGGTGGC	0.00474
AGGACCCT	0.369
AACTTATG	-0.0218
ATTCAGGC	0.106
AGTCGACT	0.243
CGGGACCA	-0.173
CGAGCTCA	0.108
GTCTACTA	0.0788
TAATAAGA	0.0444
AAGTAATA	-0.00088
CCGCCCAG	-0.0404
ACAGCTCC	-0.0601
GCCGCGCC	-0.0901
ATTCGGGG	0.243
GGTGCCTA	-0.0877

Sequence	PBM E-score
CTTTCCAA	-0.0143
ACCCTGTC	0.201
GATGAACC	-0.0336
TCGAACGA	0.0281
TGAACGCA	0.0815
ACTTGGCC	-0.0839
CCTAATCG	0.16
AGAATCAA	0.103
ACCCTCCT	-0.14
AGGGAATG	0.032
CGAACTGC	-0.0594
AAAGGAAA	0.0754
CTCGCTTA	0.132
ACAACGGA	0.242
AACTGTCC	-0.0683
ATTATACA	-0.00719
AACCCTGT	0.244
AAGGTCCG	-0.0532
ATACATAT	0.235
GCAGCTGA	0.0488
CGGGACCG	-0.0394
CGAGGGCC	-0.0174
CGGTAGAC	0.0168
ATTATACG	0.252
GCTGTGTA	-0.051

Sequence	PBM E-score
CGAAATCA	0.244
AGAATGCT	0.108
ATAGTGAC	-0.0527
AGCCTCGA	-0.0885
TACTTCGA	0.23
CTTGTTTC	0.0127
ATATGGCC	-0.0218
TGTCCGAA	0.143
AATCGTGT	0.164
CAGCTGGA	0.123
AAGGGTCA	0.149
AGGGTCCG	0.374
ATCAACCC	0.297
AGCGGATA	-0.042
GGCGCCAA	0.133
CTCTGCAG	-0.0279
CAAACCAC	-0.00637
ATGGTGGA	-0.0629
ATGTCCGG	0.0983
GTTAGCGA	-0.131
ACCCCTGC	0.066
CTCCAACA	0.0834
AGCCGGAG	0.023
AACCCATT	0.00038
GTAACCCA	0.229

Sequence	PBM E-score
GAGGCCGA	-0.0441
CATCTTAC	-0.00815
AAAGTCTA	-0.0546
CATCTGTC	-0.0868
CTGGCCTA	-0.0943
CTTGTGCC	-0.222
ATTCTTTA	-0.0742
ATGAATGA	0.0659
ATCCCGCC	0.0743
AAAAGGGC	0.12
GAAGAACA	0.155
AACGCGAA	0.249
CACCTGAA	0.0424
ACCCTGCG	0.254
GGCGGGCA	-0.0772
CTGGCGCC	0.281
CTCGTTGC	0.212
CAAAATCG	0.109
CAATGGAA	0.131
AAAGTTGT	0.297
ACAGTTTC	0.259
CTATGACA	-0.012
ACCTGAGG	-0.134
CAGCCAGG	0.0441
ACCCTGAA	0.319

Sequence	PBM E-score
CTCGCGAA	-0.00662
CCCTGTGC	0.263
ATCCCCAC	0.247
ACCGCAAC	0.269
CGCGGATA	0.246
ATATGGAG	0.147
CGCGCTTA	0.254
CCTCGTAC	0.0199
CTTATGGC	-0.0261
CCATAGGG	0.00266
TACTGAAA	0.242
GCATAATA	0.201
ATATGATA	0.249
AATTGCTA	0.0948
ATAGTCGG	-0.122
AACAGGGA	0.176
CATATTAG	0.124
CAGGTTAA	-0.0788
ACTCATTA	0.268
CACCCTGC	0.191
AACACTAG	0.152
CGGGTGAA	0.16
CTCAGGGA	0.319
GGCAACTA	0.194
AATTTCGA	0.0453

Sequence	PBM E-score
TCGCAGAA	-0.114
AGCGGTTG	-0.028
CGAACAAC	0.152
AGTGTATG	0.0501
ACGGAAAA	0.0488
CCGCCCCG	0.309
AGCGTCGC	-0.0577
CGTGTCCC	-0.104
TACGGATA	0.0194
CGCGCGCG	0.302
ATGTCCCA	-0.0945
ACGTCTTG	-0.0332
GATGCTCA	-0.12
TATCCTGA	0.202
ACGGAAAT	0.244
ATTTCGCC	0.0633
GGTTTCGA	0.191
ATCAACCG	0.0105
CGAGGAAA	0.0442
ACTTTCGC	-0.0735
GACTCCCA	-0.248
TGTGAGAA	0.183
CTCTGCTC	-0.0804
AAGAGAAT	0.231
AAGCGGAA	-0.0181

Sequence	PBM E-score
ATACCCTG	0.295
CGGCCTTA	0.0601
AGTCTTTC	-0.0294
CACCTCCC	-0.294
CTCAACCC	0.00526
AAAGTTCG	0.127
AGATTTGG	-0.144
AATCGAAC	0.169
CGCGGGCC	0.176
ACCGTTCA	-0.164
GCGCACAA	0.195
AGTATAAA	0.194
GCCCTGGA	0.247
AGGACTAA	-0.0768
ATTGATAG	-0.0275
CGCCATGA	-0.0296
AGGGACAA	0.228
ACCTATAC	-0.044
AATACAAT	0.106
TTATTAAA	0.196
GAGACAAA	-0.091
CGCGCGCC	0.211
AAACCCTG	0.318
CTGTAGGA	0.0349
AATATATT	0.341

Sequence	PBM E-score
CTTGCGAC	-0.142
AATGGCAC	-0.0263
AATAATAG	0.0626
CCGGCGAA	0.0927
CTGACTGA	-0.0542
AACACTAT	0.252
GGAACAAA	0.263
TTATATAA	0.192
GTCCCTGA	0.356
GAGACAGA	0.14
AGTATAAT	0.257
AGCCTCCC	-0.381
CCATCCTC	-0.111
ACTAATCT	0.00502
CCGAATTA	-0.00177
AATTTCGC	0.244
CAATTCGG	0.0993
CCAACACG	0.0552
ACCCGTGG	-0.111
CAACCCTC	0.0136
GATCCAGA	0.187
ATTAACAC	0.246
CCCCTGCA	-0.00126
AACGCAGC	0.253
CGGATTGC	0.161

Sequence	PBM E-score
CCCTGCGC	0.1
CGCGACGA	0.176
TCTACGCA	0.0696
AATTAATG	0.182
ATATGGCA	0.00508
AATTCGCA	0.229
CAGGCGCC	0.0447
AGGGTACC	0.0534
AACGTTTC	-0.144
CAACAAAC	0.0713
AGCCAAAC	0.121
AATCGCGA	0.185
ATCCAACG	-0.165
ATCCAGGA	-0.0938
CAGACGGC	-0.16
TCAAAGAA	-0.123
ACTCTAGA	-0.0152
AGTAGTTA	0.0579
CAGCACGA	0.0405
TGGGGACA	-0.187
CTTGGTCA	0.138
CCCTGACC	0.3
ACAGGGTC	0.402
CCTTTCCG	-0.116
CAAGGGTG	0.0522

Sequence	PBM E-score
ACTTCGGC	-0.0688
AACAATAA	0.26
GAGCTCGA	0.183
AGAGCGCT	0.0785
GAACCCCC	-0.322
CAAGGGTC	0.376
CGATTATA	0.138
ATTGATTG	0.142
AACGAGGC	-0.139
CTCGGTCA	-0.0604
AATATTAT	0.219
TAATGATA	0.243
GAGTATCA	0.00367
AAATCTTG	0.0495
GGTTATGA	-0.0752
CCCAGTGC	0.037
GATGCGGC	-0.094
AAGATACA	0.171
ACCCGCGC	0.229
ACCCGCGT	-0.119
AGGGTTTG	0.172
AGAATGGC	0.0093
CTTGATTC	0.0772
CATCGAGG	0.0813
AGAACGAA	0.179

Sequence	PBM E-score
ATTCGTCG	-0.00164
ACGGTCGC	-0.131
TTAACTAA	0.249
GCCGCGCA	-0.0674
CCAGGGAC	0.366
TAGCGTGA	0.0132
AGCTCTGA	-0.199
GAAGAGAA	-0.0264
ACCCCTAG	0.153
CGGACACG	-0.0788
TATTAGAA	0.249
CGCGACAA	0.308
AGCTTACA	0.128
AGCAAGGC	-0.0107
CGAACGGC	-0.0328
CGCAAGAA	0.299
ACGGAAGC	-0.0173
AAATTGTT	0.0684
ATTGCACC	0.0876
CGACATCA	0.0768
CTGGAATA	0.193
CGGATAAA	0.234
AACGACTC	-0.253
GATTCGCA	0.121
